# Values joined by “and” are separate entries in the source; they are usually repeats but may differ in a detail not shown here. Equal entries are not always repeated. The whole screen tested about 5,500 compounds, of which about 2,000 (36%) were called active. Not shown: some 18% with an inconclusive outcome. This is one part of the list. Values without a mark were called inactive. Rule as the data show it: active = normalized growth mostly below about 0.91 (no sharp cut-off); inconclusive = no clear call, values can overlap the other calls; inactive = mostly above about 0.92.
# Experiment: chemical genetic growth profiling, strain panel (AID 1159580);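 also: tested at 20 µM; growth read once vehicle control cultures reached saturation at 30 °C; 1 = growth at the plate median or of vehicle wells; lower values mean less growth of the strain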
# Details: growth OD
compound,measurement,setting,value
CC1(C)C2(Cl)C(Cl)C(Cl)C(Cl)(C(Cl)Cl)C1(Cl)C2Cl (configuration not stated),normalized growth,"S. cerevisiae deletion strains, locus YAL013W, strain DEP1, hits give low values",0.98
same,normalized growth,"S. cerevisiae deletion strains, locus YBR021W, strain FUR4, hits give low values",0.985
same,normalized growth,"S. cerevisiae deletion strains, locus YBR229C, strain ROT2, hits give low values",0.985
same,normalized growth,"S. cerevisiae deletion strains, locus YCL029C, strain bik1, hits give low values",0.982
same,normalized growth,"S. cerevisiae deletion strains, locus YDL035C, strain GPR1, hits give low values",0.947
same,normalized growth,"S. cerevisiae deletion strains, locus YDL074C, strain BRE1, hits give low values",0.918
same,normalized growth,"S. cerevisiae deletion strains, locus YDL101C, strain DUN1, hits give low values",0.982
same,normalized growth,"S. cerevisiae deletion strains, locus YDL134C, strain PPH21, hits give low values",0.981
same,normalized growth,"S. cerevisiae deletion strains, locus YDL185W, strain tfp1, hits give low values",0.976
same,normalized growth,"S. cerevisiae deletion strains, locus YDL192W, strain arf1, hits give low values",0.98
same,normalized growth,"S. cerevisiae deletion strains, locus YDR101C, strain arx1, hits give low values",0.993
same,normalized growth,"S. cerevisiae deletion strains, locus YDR150W, strain NUM1, hits give low values",0.994
same,normalized growth,"S. cerevisiae deletion strains, locus YDR162C, strain NBP2, hits give low values",0.968
same,normalized growth,"S. cerevisiae deletion strains, locus YDR318W, strain mcm21, hits give low values",0.95
same,normalized growth,"S. cerevisiae deletion strains, locus YDR388W, hits give low values",0.964
same,normalized growth,"S. cerevisiae deletion strains, locus YDR502C, strain sam2, hits give low values",0.957
same,normalized growth,"S. cerevisiae deletion strains, locus YEL061C, strain CIN8, hits give low values",0.992
same,normalized growth,"S. cerevisiae deletion strains, locus YER110C, hits give low values",0.984
same,normalized growth,"S. cerevisiae deletion strains, locus YER155C, strain BEM2, hits give low values",1
same,normalized growth,"S. cerevisiae deletion strains, locus YER167W, strain BCK2, hits give low values",0.975
same,normalized growth,"S. cerevisiae deletion strains, locus YGL078C, strain dbp3, hits give low values",0.982
same,normalized growth,"S. cerevisiae deletion strains, locus YGL086W, strain mad1, hits give low values",0.962
same,normalized growth,"S. cerevisiae deletion strains, locus YGL248W, strain PDE1, hits give low values",0.979
same,normalized growth,"S. cerevisiae deletion strains, locus YGR078C, strain PAC10, hits give low values",0.94
same,normalized growth,"S. cerevisiae deletion strains, locus YGR135W, strain pre9, hits give low values",0.951
same,normalized growth,"S. cerevisiae deletion strains, locus YGR229C, strain SMI1, hits give low values",0.865
same,normalized growth,"S. cerevisiae deletion strains, locus YGR252W, strain gcn5, hits give low values",0.956
same,normalized growth,"S. cerevisiae deletion strains, locus YHR030C, strain SLT2, hits give low values",0.995 and 0.96
same,normalized growth,"S. cerevisiae deletion strains, locus YHR079C, strain IRE1 (second series), hits give low values",0.975
same,normalized growth,"S. cerevisiae deletion strains, locus YHR079C, strain IRE1, hits give low values",0.946
same,normalized growth,"S. cerevisiae deletion strains, locus YHR094C, strain hxt1, hits give low values",0.981
same,normalized growth,"S. cerevisiae deletion strains, locus YHR129C, strain ARP1, hits give low values",0.984
same,normalized growth,"S. cerevisiae deletion strains, locus YHR200W, strain rpn10, hits give low values",0.979
same,normalized growth,"S. cerevisiae deletion strains, locus YIL066C, strain RNR3, hits give low values",0.891
same,normalized growth,"S. cerevisiae deletion strains, locus YIL073C, strain SPO22, hits give low values",0.829
same,normalized growth,"S. cerevisiae deletion strains, locus YIL125W, strain kgd1, hits give low values",0.981
same,normalized growth,"S. cerevisiae deletion strains, locus YIR030C, strain dcg1, hits give low values",0.978
same,normalized growth,"S. cerevisiae deletion strains, locus YJL095W, strain BCK1, hits give low values",0.954 and 0.978
same,normalized growth,"S. cerevisiae deletion strains, locus YJL134W, strain LCB3, hits give low values",0.991
same,normalized growth,"S. cerevisiae deletion strains, locus YJL168C, strain set2, hits give low values",0.978
same,normalized growth,"S. cerevisiae deletion strains, locus YJL187C, strain SWE1 (second series), hits give low values",0.983
same,normalized growth,"S. cerevisiae deletion strains, locus YJR043C, strain POL32, hits give low values",1.01
same,normalized growth,"S. cerevisiae deletion strains, locus YJR066W, strain TOR1, hits give low values",0.935
same,normalized growth,"S. cerevisiae deletion strains, locus YJR075W, strain HOC1, hits give low values",0.954
same,normalized growth,"S. cerevisiae deletion strains, locus YKL009W, strain mrt4, hits give low values",0.971
same,normalized growth,"S. cerevisiae deletion strains, locus YKL068W, hits give low values",0.971
same,normalized growth,"S. cerevisiae deletion strains, locus YKL085W, strain MDH1 (second series), hits give low values",0.968
same,normalized growth,"S. cerevisiae deletion strains, locus YKL085W, strain MDH1, hits give low values",0.968
same,normalized growth,"S. cerevisiae deletion strains, locus YKL190W, strain CNB1, hits give low values",0.989
same,normalized growth,"S. cerevisiae deletion strains, locus YKR001C, strain vps1, hits give low values",0.932
same,normalized growth,"S. cerevisiae deletion strains, locus YLR039C, strain RIC1, hits give low values",0.79
same,normalized growth,"S. cerevisiae deletion strains, locus YLR058C, strain SHM2, hits give low values",0.978
same,normalized growth,"S. cerevisiae deletion strains, locus YLR102C, strain apc9, hits give low values",0.986
same,normalized growth,"S. cerevisiae deletion strains, locus YLR113W, strain HOG1, hits give low values",0.948
same,normalized growth,"S. cerevisiae deletion strains, locus YLR262C, strain YPT6, hits give low values",0.768
same,normalized growth,"S. cerevisiae deletion strains, locus YLR268W, strain sec22, hits give low values",0.956
same,normalized growth,"S. cerevisiae deletion strains, locus YLR330W, strain CHS5, hits give low values",0.992
same,normalized growth,"S. cerevisiae deletion strains, locus YLR342W, strain FKS1 (second series), hits give low values",0.893
same,normalized growth,"S. cerevisiae deletion strains, locus YLR371W, strain rom2, hits give low values",0.986
same,normalized growth,"S. cerevisiae deletion strains, locus YLR418C, strain cdc73, hits give low values",0.755 (active)
same,normalized growth,"S. cerevisiae deletion strains, locus YML016C, strain PPZ1, hits give low values",0.984
same,normalized growth,"S. cerevisiae deletion strains, locus YML032C, strain rad52, hits give low values",0.954
same,normalized growth,"S. cerevisiae deletion strains, locus YML124C, strain tub3, hits give low values",0.982
same,normalized growth,"S. cerevisiae deletion strains, locus YMR078C, strain ctf18, hits give low values",0.961
same,normalized growth,"S. cerevisiae deletion strains, locus YMR223W, strain ubp8, hits give low values",0.939
same,normalized growth,"S. cerevisiae deletion strains, locus YMR263W, strain SAP30, hits give low values",0.993
same,normalized growth,"S. cerevisiae deletion strains, locus YMR307W, strain GAS1, hits give low values",0.887
same,normalized growth,"S. cerevisiae deletion strains, locus YNL067W, strain RPL9B, hits give low values",0.987
same,normalized growth,"S. cerevisiae deletion strains, locus YNL128W, strain TEP1, hits give low values",0.993
same,normalized growth,"S. cerevisiae deletion strains, locus YNL153C, strain GIM3, hits give low values",0.986
same,normalized growth,"S. cerevisiae deletion strains, locus YNL183C, strain NPR1, hits give low values",0.943
same,normalized growth,"S. cerevisiae deletion strains, locus YNL233W, strain BNI4, hits give low values",0.989
same,normalized growth,"S. cerevisiae deletion strains, locus YNL250W, strain rad50, hits give low values",0.969
same,normalized growth,"S. cerevisiae deletion strains, locus YNL271C, strain bni1, hits give low values",0.97
same,normalized growth,"S. cerevisiae deletion strains, locus YNL298W, strain CLA4, hits give low values",0.971
same,normalized growth,"S. cerevisiae deletion strains, locus YNL307C, strain MCK1, hits give low values",0.544 (active)
same,normalized growth,"S. cerevisiae deletion strains, locus YNL322C, strain KRE1, hits give low values",0.994
same,normalized growth,"S. cerevisiae deletion strains, locus YNR052C, strain pop2, hits give low values",0.963
same,normalized growth,"S. cerevisiae deletion strains, locus YOL006C, strain TOP1, hits give low values",0.867
same,normalized growth,"S. cerevisiae deletion strains, locus YOL012C, strain htz1",0.99
same,normalized growth,"S. cerevisiae deletion strains, locus YOL147C, strain pex11, hits give low values",0.982
same,normalized growth,"S. cerevisiae deletion strains, locus YOR061W, strain CKA2, hits give low values",0.994
same,normalized growth,"S. cerevisiae deletion strains, locus YOR069W, strain VPS5, hits give low values",0.984
same,normalized growth,"S. cerevisiae deletion strains, locus YOR136W, strain idh2, hits give low values",0.966
same,normalized growth,"S. cerevisiae deletion strains, locus YOR144C, strain elg1, hits give low values",0.981
same,normalized growth,"S. cerevisiae deletion strains, locus YOR184W, strain ser1, hits give low values",0.809 (active)
same,normalized growth,"S. cerevisiae deletion strains, locus YOR231W, strain MKK1, hits give low values",0.964
same,normalized growth,"S. cerevisiae deletion strains, locus YOR316C, strain cot1, hits give low values",0.977
same,normalized growth,"S. cerevisiae deletion strains, locus YPL055C, strain LGE1, hits give low values",0.96
same,normalized growth,"S. cerevisiae deletion strains, locus YPL241C, strain CIN2, hits give low values",0.993
same,normalized growth,"S. cerevisiae deletion strains, locus YPL256C, strain CLN2, hits give low values",0.9
same,normalized growth,"S. cerevisiae deletion strains, locus YPR119W, strain clb2, hits give low values",0.976
same,normalized growth,"S. cerevisiae deletion strains, locus YPR141C, strain kar3, hits give low values",0.957
same,normalized growth,"S. cerevisiae deletion strains, locus YPR163C, strain tif3, hits give low values",0.91 (active)
same,normalized growth,"S. cerevisiae deletion strains, locus YPR167C, strain met16, hits give low values",0.974
same,normalized growth,"S. cerevisiae deletion strains, strain wtn01, hits give low values",0.966
same,normalized growth,"S. cerevisiae strains, strain wild type, hits give low values",0.986

# Source: PubChem BioAssay AID1159580 (chemical genetic matrix, 2015)
